Assay outcomes: PubChem BioAssay, National Center for Advancing Translational Sciences (NCATS)
Hits are enriched below; roughly 6.1% of the tested compounds scored in any of these assays.
D1 PAM: Potentiators of Human D1 Dopamine Receptor: qHTS; D(1A) dopamine receptor (Homo sapiens), P21728; HEK293 TREx D1 cells, calcium flux, dopamine EC20 potentiation; potentiation, % at 10 µM; hit rate 0.036% among 360,000; in the data active = potentiation above about 30%
D1 antag: Antagonist of Human D 1 Dopamine Receptor: qHTS. activity change, negative = inhibition, % at 10 µM. HEK293 TREx D1 cells, calcium flux, dopamine EC80; hits give low values. D(1A) dopamine receptor (Homo sapiens), P21728. hit rate 3.2% among 360,000; in the data active = activity change below about -30%
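Kinetic fluorescence of a calcium dye serves as the read-out. D1-expressing Hek293 Trex cells, induced overnight at 30 C, are exposed to compound for 180 s before an EC80 dopamine addition, then read 180 s further.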
D3 antag: qHTS of D3 Dopamine Receptor Antagonist: qHTS; D3R cells, DiscoveRx beta-arrestin luminescence, antagonist mode; hits give low values; max response, negative = inhibition, %; hit rate 2.5% among 360,000; in the data active = max response below about -50%; inconclusive = no clear call, values can overlap the other calls
Target sequence (P35462 whole entry, looked up): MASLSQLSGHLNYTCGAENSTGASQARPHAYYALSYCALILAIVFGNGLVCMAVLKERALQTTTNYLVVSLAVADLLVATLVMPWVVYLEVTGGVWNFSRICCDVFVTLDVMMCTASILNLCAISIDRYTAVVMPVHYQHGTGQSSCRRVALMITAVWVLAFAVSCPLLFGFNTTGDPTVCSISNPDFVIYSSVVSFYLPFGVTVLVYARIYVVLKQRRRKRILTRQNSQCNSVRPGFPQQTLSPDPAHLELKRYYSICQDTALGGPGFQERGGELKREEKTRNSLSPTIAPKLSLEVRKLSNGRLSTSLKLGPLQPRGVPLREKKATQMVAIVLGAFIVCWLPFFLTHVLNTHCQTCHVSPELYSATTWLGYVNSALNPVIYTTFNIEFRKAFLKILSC
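Cells plated overnight at 1500 cells/well, then exposed to library compounds with dopamine controls for 90 minutes at 37 degrees C. DiscoveRx reagent added for 30–60 minutes at room temperature; luminescence read, quantitative HTS format.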
D3 ag: qHTS of D3 Dopamine Receptor Agonist: qHTS | D3R DiscoveRx beta-arrestin cells, luminescence, 90 min | hit rate 0.58% among 410,000 | D(3) dopamine receptor (Homo sapiens), P35462 | AID 652048, 2013 | max activation, %; in the data active = max activation above about 30%
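Cells at 1500/well, incubated overnight, then treated with pinned compounds (dopamine as control) for 90 min at 37 degrees C. DiscoveRx reagent added for 30 - 60 minutes at room temperature; luminescence read.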
D1 ag: Allosteric Agonists of the Human D1 Dopamine Receptor: qHTS; HEK293 T-REx D1 cells, calcium flux, agonist mode; AID 504660, 2011; hit rate 1% among 360,000; D(1A) dopamine receptor (Homo sapiens), P21728; activation, % at 2 µM; in the data active = activation above about 30%
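Tetracycline-induced HEK293 TREx D1 cells, force-coupled to calcium signalling, were dye-loaded with a no-wash calcium kit. Compound was pin-added after a 10 s baseline. Fluorescence was read kinetically at 1 cycle/s for 180 s, with calcium rises flagged as agonism.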
Large screens that a line does not name were inactive; ! = a repeat was not active.

CC1CCCN(S(=O)(=O)c2ccc(NC(=O)CNC3CCCC3)cc2)C1 (centres undefined)	none
Cc1ccc(SC[C@H](Cc2ccccc2)N2CCN(CCc3ccccc3)CCC2=O)cc1	D3 antag -58
CCCOc1ccc(-c2nn(-c3ccccc3)cc2C2NC(=O)NC(C)=C2C(=O)OC(C)C)cc1 (centres undefined)	none (no result: D3 antag)
COC(=O)CSC1=C(C#N)C(=O)NC(c2ccccc2)S1 (centres undefined)	D3 antag -74
O=C1C(=O)N(CCS(=O)(=O)c2ccccc2)c2ccc(F)cc21	D3 antag inconclusive
O=C(Nc1c(C(=O)N2CCC(N3CCCCC3)CC2)oc2ccccc12)c1c(F)cccc1F	D3 ag 51!
OCCOCCOc1ccccc1OCCOCCO	D1 antag -86.1
O=C(c1ccccc1)c1nn(-c2cccc(Cl)c2)c2nc(-c3ccccc3)cc(=O)n12	D1 antag -74
O=C(NC(NC(=S)Nc1cc(Cl)ccc1Cl)C(Cl)(Cl)Cl)c1ccco1 (centres undefined)	D1 antag -40, D3 antag inconclusive
Cc1ccc(-c2nc3ccccc3[nH]2)cc1NC(=O)COc1ccccc1[N+](=O)[O-]	none (no result: D3 antag)
O=C(Nc1ccccc1C(F)(F)F)Nc1c[nH]c(=O)[nH]c1=O	none (no result: D3 antag)
C1=C(c2ccccc2)CCN(c2ncnc3nc[nH]c23)C1	D1 antag -65.7
COc1ccc(CNC2CCCc3ccccc32)cc1OC (centres undefined)	none
N#C/C(=C(/O)c1cccc(F)c1)c1nc2ccccc2s1	D1 antag -35
Cc1c(C(=O)Nc2cccc(Cl)c2)oc2ccc(S(=O)(=O)N(C)C3CCCCC3)cc12	none (no result: D3 antag)
COCCCNC(=O)c1ccc2c3c(onc13)-c1ccccc1C2=O	D3 antag inconclusive
CC1(C)CC(=O)C(C=Nc2ccc(N)cc2)=C(O)C1	none
CCCCC1=CC2=CC(=O)C(C)(OC(=O)CC)C(=O)C2=CN1c1ccc(OC)cc1 (centres undefined)	none
CCC(C)NC(=O)Cn1ncc2c(C)n(Cc3ccc(F)cc3)c(C)c2c1=O (centres undefined)	none (no result: D3 antag)
CCN(CC)CCNC(=O)c1cc(-c2ccc(Br)s2)nc2ccccc12	D3 antag inconclusive, D1 ag 33.8!
CN1CCc2nc(SCC(=O)Nc3cccc(F)c3)c(C#N)c(-c3cccs3)c2C1	D3 antag -50
Cc1ccc(S(=O)(=O)/N=C2/NC(=O)/C(=C/c3ccc(Br)o3)S2)cc1	none
Cc1[nH]n2c(=O)c(C#N)c(-c3ccccc3)nc2c1-c1ccccc1	D3 antag -60
Cc1c(N2C(=O)c3cccc4cccc(c34)C2=O)c(=O)n(-c2ccccc2)n1C	none
Cc1ccc(C)n1CCN1CCN(C(=O)c2ccc(Cl)cc2)CC1	D3 antag -78
OC(CN1CCCCC1)c1cc(-c2ccccc2)on1 (centres undefined)	none (no result: D1 PAM, D1 antag, D3 antag, D1 ag)
Cc1ccc(S(=O)(=O)N/N=C/c2c(F)cccc2Cl)cc1	D3 antag -87
O=C(NN1C(=O)c2cc(Br)ccc2NC1c1cc(Br)cc(Br)c1O)c1ccncc1 (centres undefined)	D3 antag -66.2
CCC(C)NC(=O)c1sc2ncccc2c1-n1c(C)ccc1C (centres undefined)	none (no result: D3 antag)
CC(C)CN1CCC(=O)N([C@H](CSc2ccc(Br)cc2)Cc2ccccc2)CC1	D1 antag -50, D3 antag -67
Cc1c2c(n3c(nc4ccccc43)c1C#N)N(CCN1CCOCC1)CC2	D1 antag -37.5
O=C(COC(=O)c1cccs1)NCCc1ccc(F)cc1	none
Fc1ccccc1N1CCN(CCCc2ccccc2)CC1	D1 antag -63, D3 antag -92
Cc1c([S+](=O)([O-])N2CCN([S+](=O)([O-])c3c(F)cccc3F)CC2)sc2ccc(Cl)cc12	D1 antag -31.2 (no result: D3 antag, D3 ag)
Cn1c(=O)c2c(nc(NCc3ccc4c(c3)OCO4)n2Cc2ccccc2Cl)n(C)c1=O	D1 antag -80.7
COc1ccc(C(CNC(=O)c2ccc(-c3cccc(C(F)(F)F)c3)o2)N2CCOCC2)cc1 (centres undefined)	D1 ag 34
CC1(C)OC(=O)N(c2ccccc2)C12C=Cc1c(ccc3ccccc13)O2 (centres undefined)	none
O=C(COc1ccccc1Cl)OCc1cc(=O)n2nc(-c3cccs3)sc2n1	none (no result: D3 antag)
Cc1ccc(-n2cc(C(C)(C)C)[nH]c2=S)cc1	D1 antag -46
Cc1nc(-c2cccnc2)sc1C(=O)Nc1ccc(C(F)(F)F)cc1	D1 antag -33
CCc1ccc(C(=O)CSC2=C(C#N)C(c3ccco3)C(C(C)=O)=C(C)N2)cc1 (centres undefined)	D1 antag -34 (no result: D3 antag, D3 ag)
CCc1ccc(OCC(O)CN2CCN(c3ccccn3)CC2)cc1 (centres undefined)	none
CCc1ccccc1NC(=O)c1nnn(Cc2ccc(Cl)cc2)c1N	D1 ag 56 (no result: D3 antag)
O=C(CSC1CC(=O)N(CCc2ccccc2)C1=O)Nc1cccc(Cl)c1 (centres undefined)	D1 ag 32.9
CN(C)CCCOc1ccc2c(c1)Sc1ccccc1CC2=O	D1 antag -60.1, D3 antag inconclusive, D1 ag 78.9
COc1ccc(NC(=O)N2CCC(CO)(CC3CCCCO3)CC2)c(OC)c1 (centres undefined)	none
O=C(NCC1COc2ccccc2O1)c1ccc(Cl)cc1 (centres undefined)	none
Cc1cc(C)nc(/N=C(\N)Nc2ccc(CC(=O)OC(C)C)cc2)n1	D1 antag -50
CC(=O)c1ccc(N2CCN(C(=O)Nc3ccc(F)cc3)CC2)cc1	none (no result: D3 antag, D3 ag)
C/C=C1\NC(=O)[C@H](C)NC(=O)[C@@H](NC(=O)[C@H](Cc2ccc(O)cc2)NC(=O)[C@@H](NC(=O)/C(C)=C/C)C(C)C)[C@@H](C)OC(=O)[C@H](CC(C)C)NC(=O)[C@@H](CCC(=O)O)NC1=O	none (no result: D1 PAM, D1 antag, D1 ag)
O=C(NCc1ccc(F)cc1)C1CCCN1S(=O)(=O)c1ccc(F)cc1 (centres undefined)	none (no result: D1 PAM, D1 antag, D1 ag)
Clc1ccccc1CN(Cc1ccccc1)C(c1cccs1)c1nnnn1C1CCCC1 (centres undefined)	D1 antag -34.0
CCc1ccc(-n2nc(CO)c(C(=O)NCc3ccccc3Cl)n2)cc1	none (no result: D3 antag)
CCOc1ccc(NC(=O)CSc2nc3ccccc3nc2N2CC(C)OC(C)C2)cc1 (centres undefined)	none
Cc1ccc(-n2ncc3c(=O)n(Cc4cccc(Cl)c4)cnc32)cc1C	none (no result: D3 antag)
CNc1ccc(-c2cccc([N+](=O)[O-])c2)cn1	D3 antag -59 (no result: D1 PAM, D1 antag, D1 ag)
COc1ccc(C(=O)NNC(=O)c2cc3cc([N+](=O)[O-])ccc3oc2=O)cc1OC	D3 antag -53
Cc1ccnc(NC(c2cc(C)ccc2O)c2ccc3cccnc3c2O)c1 (centres undefined)	D1 antag -49.7 (no result: D3 antag)
COc1ccc(-n2c(=O)c3sc4ccccc4c3n(Cc3ccccc3)c2=O)cc1	none (no result: D3 antag)
O=C(Nc1ccccc1C(=O)O)c1cc(S(=O)(=O)N2CCOCC2)c(Br)s1	none
